This is an account of results in PubChem BioAssay AID1851 (National Center for Advancing Translational Sciences (NCATS), 2009).

Hit rate of the full screen: of about 16,000 compounds, about 5,700 (36%) were called active. About 24% were inconclusive and are not listed. The list shows a part of the results. Unmarked numbers belong to inactive results. Calls come from the whole dose curve; as a rule, active = well fitted curve in the direction sought with a large enough effect; inconclusive = small, poorly fitted or top-dose-only effect, or effect the other way; inactive = no such curve, though single readings can be large or run the other way.
% is set by controls: 0 for no effect and ±100 for the full control effect.

Sequence of Cytochrome P450 1A2 (Homo sapiens) (P05177 whole entry, looked up): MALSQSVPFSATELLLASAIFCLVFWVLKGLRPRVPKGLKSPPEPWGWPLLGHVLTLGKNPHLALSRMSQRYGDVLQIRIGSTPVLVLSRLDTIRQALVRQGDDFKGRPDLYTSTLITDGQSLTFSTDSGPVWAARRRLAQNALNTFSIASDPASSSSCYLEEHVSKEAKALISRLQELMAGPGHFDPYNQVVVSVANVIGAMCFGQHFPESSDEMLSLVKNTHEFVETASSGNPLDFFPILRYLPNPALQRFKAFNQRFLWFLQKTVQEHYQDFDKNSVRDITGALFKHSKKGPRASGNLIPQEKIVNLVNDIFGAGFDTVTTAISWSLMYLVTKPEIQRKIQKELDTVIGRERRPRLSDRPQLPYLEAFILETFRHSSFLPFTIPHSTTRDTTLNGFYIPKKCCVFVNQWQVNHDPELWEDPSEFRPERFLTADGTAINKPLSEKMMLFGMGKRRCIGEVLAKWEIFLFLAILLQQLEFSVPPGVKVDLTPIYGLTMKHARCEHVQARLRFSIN

For this experiment, the target named is Cytochrome P450 1A2 (Homo sapiens) (UniProt P05177). Kind of experiment: Cytochrome panel assay with activity outcomes. The conditions noted are these: recombinant CYP, pro-luciferin dealkylation, luminescence, p450-cyp1a2; series mostly up to 57.1 µM; activity, negative = inhibition: at the top concentration. As to the method:
The P450 gene superfamily is involved in the metabolism and clearance of xenobiotics. This assay used various human CYP P450 isozymes to measure the dealkylation of various pro-luciferin substrates to luciferin. The luciferin is then measured by luminescence after the addition of a luciferase detection reagent. Pro-luciferin substrate concentration in the assay was equal to its KM for its CYP P450 isozyme. Inhibitors and some substrates limit the production of luciferin, and decrease measured luminescence.
NCGC Assay Protocol Summary:
1, Reagent, 2 uL, Isozyme and Pro-Luciferin
2, Library compounds, 23 nl, 40 uM to 0.24 nM dilution series
3, Controls, 23 nl, Isozyme specific inhibitor
4, Reagent, 2 uL, NADPH regeneration solution
5, Incubation time, 60 min, Isozyme specific temperature
6, Reagent, 4ul, Detection reagent
7, Incubation time, 20 min, Isozyme specific temperature
8, Detection, 1 sec, ViewLux luminescent read
The luciferase-based P450-GloTM Screening Systems were obtained from Promega (Madison, WI) for CYP 1A2 (V9770), CYP 2C9 (V9790), CYP2 C19 (V9880), CYP 2D6 (V9890), and CYP 3A4 Luciferin-PPXE (V9910) and were adapted for 1,536-well microplates and an automated protocol. The control compounds furafylline for 1A2 (F124), sulfaphenazole for CYP 2C9 (S0758), ketoconazole for CYP 2C19 (K1003), quinidine for 2D6 (Q3625), and ketoconazole for 3A4 (K1003) were purchased from Sigma Aldrich (St. Louis, MO). Recombinant P450 enzymes were obtained from baculovirus constructs expressed in insect cells (BD/Gentest).
Medium-binding white solid Kalypsys plates used. Mixtures kept on ice. 1A2: 10 nM 1A2, 100 uM Luc-ME, 100 mM KPO4; 2C9: 10 nM 2C9, 100 uM Luc-H, 25 mM KPO4; 2C19: 5 nM 2C19, 10 uM Luc-H EGE, 50 mM KPO4; 2D6: 5 nM 2D6, 30 uM Luc-ME EGE, 100 mM KPO4; 3A4: 10 nM, 25 uM Luc-PPXE. All amounts are reflected in their final concentration, working concentration is 2x.
NADPH regeneration solution: 1.3 mM NADP+, 3.3 mM glucose-6-phosphate, 3.3 mM MgCl2, 0.4 U/mL glucose-6-phosphate dehydrogenase for all isozymes, 200 mM KPO4 for 3A4. Mixture prepared at RT but kept on ice during automated run.
RT incubation in auxilliary plate hotel for 1A2, 2D6, and 3A4; 37C for 2C9 and 2C19.
Keywords: P450, CYP1A2, CYP2C19, CYP2C9, CYP2D6, CYP3A4, Luciferase, MLSMR, MLSCN, NIH Roadmap, qHTS, NCGC
For the compound `c1csc(CNc2nc(-c3ccoc3)nc3ccccc23)c1`, the AC50 (as a rule, the midpoint of the concentration-response curve, whichever way the signal moves) is 0.316 µM (active).

For the compound `CCN(c1ccc(NC(=O)COC(=O)c2ccc3ccccc3n2)cc1)C(C)C`, the AC50 was 2.51 µM (active).

For the compound `CNc1ncnc2c1ncn2[C@@H]1O[C@@H](CO)[C@H](O)[C@@H]1O`, the “activity, negative = inhibition” value was -5.83%.

Regarding `COc1ccccc1CN1CCCC2(CCNCC2)C1`, the “activity, negative = inhibition” value was 9.9%.

With `c1ccc2c(c1)-c1nc3ccccc3cc1[C@H]2N1CCOCC1`, the AC50 is 1.26 µM (active).

Take `O=[N+]([O-])c1cccc2c[nH]nc12`: the AC50 is 2.51 µM (active).

Consider `CNC(=O)[C@@H]1O[C@@H](n2cnc3c(NCc4cccc(I)c4)ncnc32)[C@H](O)[C@@H]1O`, for which the “activity, negative = inhibition” value is -16.4%.

In the case of `[Li+]`, the “activity, negative = inhibition” value is -2.16%.

For `Cc1ccccc1-c1nc(N(C)Cc2ccco2)c2ccccc2n1`, the AC50 was 1.58 µM (active).

Consider `COc1ccccc1CNc1nc(-c2cccc(C#N)c2)nc2ccccc12`, for which the AC50 was 1.26 µM (active).

As for `CCOC(=O)C1=NNC2(c3ccc(Cl)cc3)C(=O)N(c3cc(C)cc(C)c3)C(=O)C12` (centres undefined), the “activity, negative = inhibition” value is -0.857%.

`O=C1Cc2c([nH]c3ccc(Br)cc23)-c2ccccc2N1`: the AC50 is 0.158 µM (active).

For the compound `COc1ccc2c(=O)c(-c3ccccc3)c(C)oc2c1`, the AC50 was 2.51 µM (active).

Take `CS(=O)(=O)Nc1cccc(-c2nccc(-n3ccnc3)n2)c1`: the AC50 was 0.2 µM (active).

As for `Cc1ccc(S(=O)(=O)NC(=O)c2cccn2C)cc1`, the “activity, negative = inhibition” value is -17.6%.

With `Cn1c(=O)c(-c2ccc(Cl)cc2)nc2cnc(OCc3ccccc3)nc21`, the AC50 was 0.794 µM (active).

For the compound `CC(C)N1CCN(c2ccncc2S(=O)(=O)N2CCCCC2)CC1`, the activity, negative = inhibition is -16.9% [at 2.29 µM].

Consider `CCc1cccc2c(C=C(C#N)C#N)cn(CC(=O)N3CCCCC3)c12`, for which the “activity, negative = inhibition” value is -14.5%.

On to `NC(N)=NC[C@@H]1COC2(CCCCC2)O1`, for which the activity, negative = inhibition is -4.71% [at 25.6 µM].

`Cc1ccc(-n2c3c(c(=O)[nH]c2=O)C(NS(=O)(=O)c2ccc(C)cc2)(C(F)(F)F)C(=O)N3)cc1` (centres undefined): the “activity, negative = inhibition” value was -2.02%.

Consider `C/C(CCN1CCCCc2nc(C)c(C)cc21)=N\O[C@@H](C)CN1CCCCc2nc(C)c(C)cc21`, for which the activity, negative = inhibition is -20.9% [at 11.4 µM].

For the compound `CC1Cc2ccccc2N1C(=O)Cn1c(=O)cc(O)c2ccccc21` (centres undefined), the AC50 was 14.1 µM (active).

Turning to `O=C1c2ccccc2NC(c2ccc(Cl)cc2Cl)N1O` (centres undefined), the AC50 is 6.31 µM (active).

`Cc1[nH]nc(-c2ccc(O)cc2O)c1-c1ccc(Cl)cc1`: the AC50 was 2.24 µM (active).

`CCCCNC(=O)C1CC(=O)N(CCC(C)C)C1` (centres undefined): the “activity, negative = inhibition” value is -12.7%.

On to `CCc1nnc(NC(=O)C2Cc3ccccc3CN2S(=O)(=O)c2ccc(C)cc2)s1` (centres undefined), for which the “activity, negative = inhibition” value is -13.9%.

Consider `O=C(O)[C@@H](O)c1ccc(F)cc1`, for which the activity, negative = inhibition is -12.3% [at 11.4 µM].

As to `CC(C)=CC(=O)OCC(=O)Nc1ncc(Cl)c(C)c1Cl`, the AC50 was 25.1 µM (active).

Consider `CC(=O)NCCNc1ncnc2ccc(-c3ccoc3)cc12`, for which the AC50 is 12.6 µM (active).

Take `O=[N+]([O-])c1cccc2cn[nH]c12`: the AC50 was 2.51 µM (active).

Take `CCc1c(C)nc2ncnn2c1NCCc1ccc(OC)cc1`: the AC50 is 15.8 µM (active).

As to `CCCCCCCCn1cc(C(C)=O)c(=O)[nH]c1=O`, the AC50 is 15.8 µM (active).

For the compound `CSc1nc(-c2ccc(C)cc2)[nH]c1S(=O)(=O)c1ccccc1`, the AC50 is 14.1 µM (active).

As to `FC(F)(F)c1nnc2c(Sc3ccccc3)nc3ccc(Cl)cc3n12`, the AC50 is 0.708 µM (active).

On to `COC(=O)C/C=C\[C@@H](C)[C@@H](/C=N\OC[C@@H](O)[C@H]1O[C@H]2OC(C)(C)O[C@H]2[C@@H]1O)NS(=O)(=O)c1ccc(C)cc1`, for which the “activity, negative = inhibition” value is 0.282% [at 11.4 µM].

Turning to `Cc1cnc(CNc2ncncc2-c2ccc(N(C)C)cc2)cn1`, the AC50 is 3.16 µM (active).

In the case of `Cc1ccnc(N2C(=O)C3C4CC(C(Br)C4Br)C3C2=O)c1` (centres undefined), the “activity, negative = inhibition” value was 8.01%.

Take `O=C(c1ccccc1Nc1ccc(SC(F)F)cc1)N1CCCCC1`: the AC50 was 14.1 µM (active).

Consider `COc1ccc(N=C2S/C(=C\c3ccc(C)s3)C(=O)N2CC(C)C)cc1`, for which the “activity, negative = inhibition” value was -5.67%.

For `CCCn1cnc2c(SCC(=O)O)nc(N)nc21`, the activity, negative = inhibition was 1.5% [at 11.4 µM].

`Oc1ccccc1-c1nnc(-c2ccc(C(F)(F)F)cc2)o1`: the AC50 is 5.01 µM (active).

On to `CCOC(=O)C1=C(C)NC2=C(C(=O)C(C(=O)OCC)C(c3ccc(OC)cc3)C2)C1c1ccccn1` (centres undefined), for which the “activity, negative = inhibition” value was -24.6%.

Consider `COc1ccc(-c2cc(C(=O)O)c3c(C)nn(-c4ccccn4)c3n2)cc1`, for which the “activity, negative = inhibition” value is -1.78%.

With `Cc1ccccc1CSc1nnc(-c2cccs2)n1Cc1ccco1`, the half-maximal activity concentration (AC50) is 4.47 µM (active).

Regarding `O=C(N/N=C/c1ccc(Sc2nc3ccccc3s2)c([N+](=O)[O-])c1)c1ccccn1`, the “activity, negative = inhibition” value is -13.5%.

For `CC(C)c1nnc(NC(=O)CCC(=O)N2CCN(c3ccccn3)CC2)s1`, the “activity, negative = inhibition” value is -0.62%.

Take `CNc1oc(-c2ccc(Cl)cc2)nc1C#N`: the AC50 was 1.78 µM (active).

With `Cc1ccccc1-c1ccc2ncnc(N(C)C)c2c1`, the AC50 is 0.631 µM (active).

Turning to `CO[C@@H]1/C=C\CC(=O)N[C@@H](C)C(=O)OC[C@H](NS(=O)(=O)c2ccc(C)cc2)[C@H](C)/C=C\CC(=O)OC[C@H]1C`, the activity, negative = inhibition is 8.52% [at 11.4 µM].
